Source: PubChem BioAssay AID2071 (Sanford-Burnham Center for Chemical Genomics, 2009)
In all, about 280,000 compounds went through this assay and about 1,700 (0.61%) were called active. No stated cut-off is given here; in the data, active means inhibition mostly above about 24% (no sharp cut-off); inactive means mostly below about 32%. Many of the other results were omitted from the sample, so actives are more common in it than they were.

Assay: NALP1 inflammasome inhibitors in reconstituted yeast, colorimetric, S. cerevisiae, triplicate retest (AID 2071)
Conditions: S. cerevisiae NALP1/ASC/caspase-1 growth, X-gal OD620, 72 h, stronger effect = higher value

CCN1C(=NCC(C)C)N[C@@H](CCc2ccccc2)[C@H](C(=O)NCC(C)C)[C@H]1C
inhibition (at 10 µM unless noted): -12.1% (inactive)

CCC(CC)c1nnc(NC(=O)C2CCN(C(=O)c3ccco3)CC2)s1
inhibition (at 10 µM unless noted): -1% (inactive)

CC(=O)N1CCN(CC(C)(C)NS(=O)(=O)c2ccc(C)cc2)CC1
inhibition (at 10 µM unless noted): -1% (inactive)

COc1ccc(NC(=O)c2sc3nc(C)nc(N4CCN(c5ccccn5)CC4)c3c2C)c(OC)c1
inhibition (at 10 µM unless noted): -10.9% (inactive)

CC1(C)CCSC(/C=C/c2ccccc2)=N1
inhibition (at 10 µM): 53.2% (active) | inhibition (triplicate retest, at 20 µM): 102%

CN(C)CCOC1c2ccccc2-c2ccccc21
inhibition (at 10 µM unless noted): 6% (inactive)

COc1cccc(OCC(=O)Nc2ccccc2C(N)=O)c1
inhibition (at 10 µM unless noted): 1.7% (inactive)

Cc1ccc(OCc2nc3ccccc3n2C)cc1
inhibition (at 10 µM unless noted): 33.1% (inactive)

CCCCCCCCCCOC(=O)Cn1c(COc2cccc(OC)c2)[n+](C)c2ccccc21
inhibition (at 10 µM unless noted): 36.3% (active)

CCCCOC(=O)Cn1c(=N)n(CCN(CC)CC)c2ccccc21
inhibition (at 10 µM unless noted): 2.6% (inactive)

CCCCOC(=O)Cn1c(=O)n(CC(=O)OCCCC)c2cc(C)ccc21
inhibition (at 10 µM unless noted): -1% (inactive)

CCCCCCCCCCOC(=O)Cn1c(COc2ccc(C)cc2)[n+](C)c2ccccc21
inhibition (at 10 µM unless noted): 24.8% (active)

O=C(Nc1cccc([N+](=O)[O-])c1)N1CCc2ccccc2C1
inhibition (at 10 µM unless noted): 7.7% (inactive)

Oc1c(Cl)cc(Cl)cc1/C=N/c1ncn[nH]1
inhibition (at 10 µM unless noted): 15.3% (inactive)

CC/C(=N\NC(=O)c1c(C)nc2ccccn12)c1ccc(Cl)cc1
inhibition (at 10 µM unless noted): 8.5% (inactive)

CCOc1ccc(N(CC(=O)NCCOc2ccccc2OC)S(=O)(=O)c2ccccc2)cc1
inhibition (at 10 µM unless noted): 3% (inactive)

CN(C)c1ccc(-c2nnc(-c3cccnc3)o2)cc1
inhibition (at 10 µM unless noted): -3.5% (inactive)

O=C(NCc1cccc(C(F)(F)F)c1)c1cccc(S(=O)(=O)N2CCN(Cc3ccccc3)CC2)c1
inhibition (at 10 µM unless noted): 9.8% (inactive)

CCn1c(=O)c(C(=O)NCc2ccc3c(c2)OCO3)c(O)c2ccccc21
inhibition (at 10 µM unless noted): 4.6% (inactive)

Nc1ccccc1SCc1cc([N+](=O)[O-])cc2c1OCOC2
inhibition (at 10 µM unless noted): 23.8% (active)

CC(O)C(NS(=O)(=O)c1ccc(Cl)cc1)C(=O)OCc1cc([N+](=O)[O-])cc2c1OCOC2 (stereo unspecified)
inhibition (at 10 µM unless noted): 9.8% (inactive)

CCS(=O)(=O)c1cc([N+](=O)[O-])c(Sc2ccccc2N)s1
inhibition (at 10 µM unless noted): 6.4% (inactive)

O=S(=O)(NC1CC1)c1ccc(F)c(F)c1
inhibition (at 10 µM unless noted): 3% (inactive)

CN(C)[C@@H]1C(=O)C(C(N)=O)=C(O)[C@@]2(O)C(=O)C3=C(O)c4c(O)ccc(Cl)c4[C@@H](O)[C@H]3C[C@@H]12
inhibition (at 10 µM unless noted): 136% (active)

O=C(N/N=C/c1ccccn1)c1cccc(NC(=O)c2ccc(Cl)cc2)c1
inhibition (at 10 µM unless noted): 8.8% (inactive)

S=C(NCCCc1ccccc1)Nc1ccc(Br)cc1
inhibition (at 10 µM unless noted): 13% (inactive)

COc1ccc(C(=O)C2CCCN(C(=O)c3ccc(OC)o3)C2)c(C)c1 (stereo unspecified)
inhibition (at 10 µM unless noted): 14.5% (inactive)

CC(Sc1nncn1C)C(=O)Nc1cc(C(F)(F)F)ccc1N1CCOCC1 (stereo unspecified)
inhibition (at 10 µM unless noted): 6.8% (inactive)

CC(C)CC(=O)Nc1cc(C(F)(F)F)ccc1N1CCOCC1
inhibition (at 10 µM unless noted): 39.4% (active)

CCC(=O)Nc1cc(C(F)(F)F)ccc1N1CCCC1
inhibition (at 10 µM unless noted): 9% (inactive)

CC(=O)c1ccc(NC(=O)c2cc(-c3cccs3)on2)cc1
inhibition (at 10 µM unless noted): 27.2% (inactive)

CN(C)CCCN(C(=O)c1ccc(S(=O)(=O)N2CCCc3ccccc32)cc1)c1nc2ccc(F)cc2s1
inhibition (at 10 µM unless noted): 33.1% (inactive)

CN(C)CCCN(C(=O)c1ccc(S(=O)(=O)N2CCCCCC2)cc1)c1nc2ccc(Br)cc2s1
inhibition (at 10 µM unless noted): 40.2% (active)

CCN(CC)CCN(C(=O)c1ccc(S(=O)(=O)N2CCOCC2)cc1)c1nc2cc3c(cc2s1)OCCO3
inhibition (at 10 µM unless noted): 6.8% (inactive)

O=C(N/N=C/c1ccccc1O)C1CCCC1
inhibition (at 10 µM unless noted): -5.6% (inactive)

COc1ccc(N(C)S(=O)(=O)c2ccc3c(c2)CC(C)N3C(=O)C2CC2)c(OC)c1 (stereo unspecified)
inhibition (at 10 µM unless noted): 10.4% (inactive)

O=C(Nc1ccc(NC(=O)c2cccs2)cn1)c1ccco1
inhibition (at 10 µM unless noted): -12.5% (inactive)

O=C(Nc1ccccc1)c1ccc(NC(=O)c2cccs2)cc1
inhibition (at 10 µM unless noted): 1.7% (inactive)

O=C(Nc1ccnc(-c2ccncc2)n1)c1cccs1
inhibition (at 10 µM unless noted): 37.8% (active)

CN1C(CC(=O)Nc2ccc(Br)cc2)c2ccccc2CC1(C)C (stereo unspecified)
inhibition (at 10 µM unless noted): 34.1% (active)

CN1CCN(NC(=O)Nc2ccc(Br)cc2)CC1
inhibition (at 10 µM unless noted): 9.6% (inactive)

COCC(=O)Nc1ccc(Br)cc1
inhibition (at 10 µM unless noted): -1.1% (inactive)

CC(C)Sc1ncnc2c1cnn2-c1ccccc1
inhibition (at 10 µM unless noted): 13.3% (inactive)

Cc1nonc1NC(=O)c1oc2ccccc2c1C
inhibition (at 10 µM unless noted): 15.3% (inactive)

Cc1cccc(N2C(=O)CC(SC(N)=Nc3ccccc3)C2=O)c1 (stereo unspecified)
inhibition (at 10 µM unless noted): 3% (inactive)

COC(=O)c1cc(C(=O)OC)cc(N2C(=O)CC(N3CCN(c4ccccc4)CC3)C2=O)c1 (stereo unspecified)
inhibition (at 10 µM unless noted): 9.3% (inactive)

COC(=O)c1ccccc1SC1CC(=O)N(c2cccc(C)c2)C1=O (stereo unspecified)
inhibition (at 10 µM): 74.7% (active) | inhibition (triplicate retest, at 20 µM): 89.6%

CC(=O)c1ccc(N2Cc3ccccc3C2)cc1
inhibition (at 10 µM unless noted): 23% (inactive)

COC(=O)c1ccc(NC(=O)CSc2nncn2-c2cccnc2)cc1
inhibition (at 10 µM unless noted): 12.6% (inactive)

COc1ccc(/C=C2\SC(=S)N(CCCC(=O)NC3CCCC3)C2=O)cc1OC
inhibition (at 10 µM unless noted): 12.9% (inactive)

Cc1ccc(SCC(=O)c2sc(-c3ccccc3)nc2C)cc1
inhibition (at 10 µM unless noted): 30.2% (inactive)

Cc1nc(-c2ccccc2)sc1C(=O)/C=C/N(C)C
inhibition (at 10 µM unless noted): 32.3% (active)

CN(C)/C=C/C(=O)c1ccccc1F
inhibition (at 10 µM unless noted): 27.1% (inactive)

CCCc1cc(=O)oc2c(C)c(OCC(=O)Nc3ccccn3)ccc12
inhibition (at 10 µM unless noted): 16.1% (inactive)

COc1cc(/C=C/C(=O)N2CCc3ccccc3C2)cc(OC)c1OC
inhibition (at 10 µM unless noted): 10.3% (inactive)

COc1ccc(OC)c(C(=O)NC(CC(N)=O)c2ccc(N3CCC(N4CCCCC4)CC3)c([N+](=O)[O-])c2)c1 (stereo unspecified)
inhibition (at 10 µM unless noted): 11.6% (inactive)

Cc1ccc(S(=O)(=O)n2cnc3ccccc32)c(C)c1
inhibition (at 10 µM unless noted): 40.9% (active)

Cc1ccc(C)c(S(=O)(=O)n2cnc3ccccc32)c1
inhibition (at 10 µM unless noted): 1.1% (inactive)

COc1ccc(S(=O)(=O)n2cnc3ccccc32)c(C)c1
inhibition (at 10 µM unless noted): 2.2% (inactive)

CC1CN(C(=O)c2cc(COc3c(F)cccc3F)on2)CCN1C (stereo unspecified)
inhibition (at 10 µM unless noted): -3.5% (inactive)

Cc1ccc(CNC(=O)CCS(=O)(=O)c2ccc3c(c2)CC(C)N3C(=O)C2CC2)o1 (stereo unspecified)
inhibition (at 10 µM unless noted): 20.6% (inactive)

O=C(NCC1CCCO1)/C(=C/c1ccc(Cl)cc1)NC(=O)c1ccccc1 (stereo unspecified)
inhibition (at 10 µM unless noted): 22.3% (inactive)

O=C(NC(=O)c1ccccc1)NC(=O)c1ccccc1
inhibition (at 10 µM unless noted): -6% (inactive)

N#C/C(=C/c1ccc(Cl)cc1)NC(=O)c1ccccc1
inhibition (at 10 µM unless noted): 43.3% (active)

O=C(Nc1ccccc1Cl)NC1(C(=O)N2CCOCC2)CCCCC1
inhibition (at 10 µM unless noted): 7.4% (inactive)

CC1CCC2(CC1)NC(=O)N(CC(=O)c1ccc3c(c1)OCO3)C2=O (stereo unspecified)
inhibition (at 10 µM unless noted): 9% (inactive)

Cc1occc1C(=O)N/N=C/c1ccc(-c2cccc([N+](=O)[O-])c2)o1
inhibition (at 10 µM unless noted): 11.5% (inactive)

CC[C@H]1OC(=O)[C@H](C)[C@@H](O[C@H]2C[C@@](C)(OC)[C@@H](O)[C@H](C)O2)[C@H](C)[C@@H](O[C@@H]2O[C@H](C)C[C@H](N(C)C)[C@H]2O)[C@](C)(O)C[C@@H](C)[C@@H]2N[C@@H](COCCOC)O[C@H]([C@H]2C)[C@]1(C)O
inhibition (at 10 µM unless noted): 75.2% (active)

CCn1c(SCc2cccc(C(=O)O)c2)nnc1-c1ccc(Cl)cc1
inhibition (at 10 µM unless noted): 7.1% (inactive)

CCN1CCN(CCNC(=O)c2ccc(/C=C3/Sc4ccccc4N(Cc4cccc(C)c4)C3=O)cc2)CC1
inhibition (at 10 µM unless noted): 12.2% (inactive)

CCN1/C(=C/C(=S)Nc2ccccc2)Sc2ccccc21
inhibition (at 10 µM unless noted): 27.1% (inactive)

CCN1/C(=C/c2ccc3ccc(C)cc3[n+]2CC)Sc2ccccc21
inhibition (at 10 µM): 87.1% (active) | inhibition (triplicate retest, at 20 µM): 107%

CCN1/C(=C\c2ccc3ccccc3[n+]2CC)Sc2cc(C)ccc21
inhibition (at 10 µM): 77.1% (active) | inhibition (triplicate retest, at 20 µM): 81.9%

CCCN1CCn2c3c(c4cc(Br)ccc42)CCCC31 (stereo unspecified)
inhibition (at 10 µM unless noted): 15.4% (inactive)

CCN(C(=O)CN1C(=O)/C(=C/c2ccc(F)cc2)SC1=S)C1CCS(=O)(=O)C1 (stereo unspecified)
inhibition (at 10 µM unless noted): 4.8% (inactive)

COc1ccc(C(=O)N2CCCCC2C(=O)Nc2ccc(-n3nc(C)cc3C)cc2)o1 (stereo unspecified)
inhibition (at 10 µM unless noted): 8.7% (inactive)

Cc1snc(SCc2c(F)cccc2Cl)c1C#N
inhibition (at 10 µM unless noted): 6.1% (inactive)

CCC(=C/c1sc2ccc3ccccc3c2[n+]1C)/C=C1\Sc2ccc3ccccc3c2N1C
inhibition (at 10 µM unless noted): 42.3% (active)

COc1ccc(/C=N/Nc2ccccc2C(=O)O)cc1
inhibition (at 10 µM unless noted): 10.9% (inactive)

CCNC(=O)Nc1ccc(S(=O)(=O)Nc2cnc(C)nc2C)cc1
inhibition (at 10 µM unless noted): 18.5% (inactive)

CCOc1ccccc1/C=N/Nc1nc2ccccc2o1
inhibition (at 10 µM unless noted): 14.3% (inactive)

COc1ccccc1CCNC(=O)C1CCN(C(=O)/C=C/c2ccccc2)CC1
inhibition (at 10 µM unless noted): 16.7% (inactive)
